Experimental data from PubChem BioAssay (NCATS).
Values joined by “and” are separate entries in the source; they are usually repeats but may differ in a detail not shown here. Equal entries are not always repeated. Inconclusive results are not listed. Unmarked numbers belong to inactive results. Active and inactive are the calls of the source. Calls come from the whole dose curve; as a rule, active = well fitted curve in the direction sought with a large enough effect; inconclusive = small, poorly fitted or top-dose-only effect, or another doubt; inactive = no such curve, though single readings can be large; an effect the other way counts as inactive or inconclusive.

Columns and labels:
[1] = biological target: Cellular tumor antigen p53 (Homo sapiens) (UniProt P04637); experiment: Primary qHTS for small molecule compounds that upregulate eGFP-tagged delta133p53alpha (in N-terminal) cells. (AID 2060322); conditions: NCI-H358 eGFP-delta133p53alpha fluorescence, 24 h; activation: hits give high values; note: nearly all actives have a fitted effect of over 75% in size; note: potency is the fitted concentration of half-maximal effect;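 for activation: cells pre-induced with doxycycline then dosed without doxycycline; series mostly up to about 56 µM; 0% = DMSO vehicle and 100% = reference activator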
Procedure, shortened: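 NCI-H358 cells pre-induced 24 h with 10 ng/ml doxycycline for eGFP-delta133p53alpha, plated dox-free and exposed 24 h at 37C to titrated compounds. Fixed, Hoechst-stained; gated GFP peak intensity by laser scanning cytometry, normalized to DMSO (0%) and 57.5 uM 5-azacytidine (100%).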

[2] = BET inhibitor-based combinations targeting novel dependencies in MECOM-rearranged (r) AML: SET-2 cell line (AID 2202231); conditions: SET-2 AML cells viability, CellTiter-Glo luminescence, 48 h; viability: hits give low values, concentration not given here; note: nearly all actives have a fitted effect of over 35% in size; note: potency is the fitted concentration of half-maximal effect;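 for viability: plate controls were DMSO treated cells for no effect and wells without cells for full effect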
Procedure, shortened: (§1)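 500 cells/well; 11-pt dose curve; 48 h, standard incubator; CellTiter-Glo luminescence after 15 min RT; DMSO/empty-well normalization; AUC plus Z-AUC (mean-centered within each line).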

[3] = BET inhibitor-based combinations targeting novel dependencies in MECOM-rearranged (r) AML: OCI-AML3 cell line (AID 2202232); conditions: Potency: OCI-AML3 viability; note: nearly all actives have a fitted effect of over 35% in size; note: potency is the fitted concentration of half-maximal effect
Procedure, shortened: as §1

[4] = BET inhibitor-based combinations targeting novel dependencies in MECOM-rearranged (r) AML: UCSD-AML1 cell line (AID 2202235); note: nearly all actives have a fitted effect of over 40% in size; note: potency is the fitted concentration of half-maximal effect
Procedure, shortened: (§2)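 Cells were plated at 500 per well and exposed to each drug across an 11-point dose range for 48 hr at standard incubator conditions. Viability was read by CellTiter-Glo luminescence, and activity was expressed as AUC and per-cell-line Z-transformed AUC.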

[5] = BET inhibitor-based combinations targeting novel dependencies in MECOM-rearranged (r) AML: AML-191 cell line (AID 2202236; note: nearly all actives have a fitted effect of over 35% in size; note: potency is the fitted concentration of half-maximal effect)
Procedure, shortened: as §1

[6] = BET inhibitor-based combinations targeting novel dependencies in MECOM-rearranged (r) AML: AML-194 cell line (AID 2202237; note: nearly all actives have a fitted effect of over 40% in size; note: potency is the fitted concentration of half-maximal effect)
Procedure, shortened: as §1

[7] = BET inhibitor-based combinations targeting novel dependencies in MECOM-rearranged (r) AML: MV-4-11 cell line (AID 2202233); note: nearly all actives have a fitted effect of over 45% in size; note: potency is the fitted concentration of half-maximal effect
Procedure, shortened: as §2

[8] = biological target: Cellular tumor antigen p53 (Homo sapiens) (UniProt P04637); experiment: Primary qHTS for small molecule compounds that upregulate eGFP-tagged delta133p53alpha (in C-terminal) cells. (AID 2060324);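 note: 0% = DMSO wells and 100% = 57.5 µM 5-azacytidine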
Procedure, shortened: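 Readout: filtered GFP peak intensity of gated cells (laser scanning cytometer), normalized plate-wise to intraplate controls, DMSO wells = 0% activity. Cells: NCI-H358 D133p53a-eGFP, dox 100 ng/ml 24 h beforehand, then compound 24 h, 37 °C.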

[9] = BET inhibitor-based combinations targeting novel dependencies in MECOM-rearranged (r) AML: HNT-34 cell line (AID 2202234); note: nearly all actives have a fitted effect of over 35% in size; note: potency is the fitted concentration of half-maximal effect
Procedure, shortened: as §2

Chain of Cellular tumor antigen p53 (Homo sapiens) (P04637 whole entry, looked up): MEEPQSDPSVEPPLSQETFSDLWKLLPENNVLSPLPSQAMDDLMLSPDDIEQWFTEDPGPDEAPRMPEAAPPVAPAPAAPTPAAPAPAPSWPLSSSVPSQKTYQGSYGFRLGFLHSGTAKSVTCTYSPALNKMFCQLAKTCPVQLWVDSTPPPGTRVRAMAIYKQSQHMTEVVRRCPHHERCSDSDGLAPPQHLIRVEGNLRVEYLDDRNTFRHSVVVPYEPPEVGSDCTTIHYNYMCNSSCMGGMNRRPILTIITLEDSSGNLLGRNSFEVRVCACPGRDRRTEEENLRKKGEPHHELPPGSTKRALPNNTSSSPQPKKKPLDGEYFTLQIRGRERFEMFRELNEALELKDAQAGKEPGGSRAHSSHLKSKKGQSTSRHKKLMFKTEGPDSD

Fc1ccc(C(OCCN2CCN(CCCc3ccccc3)CC2)c2ccc(F)cc2)cc1
activation [1]: 0.57% and -55.2%
Potency [2]: 23.5 µM (active)
Potency [3]: 29.5 µM (active)
Potency [4]: 26.3 µM (active)
Potency [5]: 18.6 µM (active)
Potency [6]: 23.5 µM (active)

C[C@]12Cc3cn[nH]c3C[C@@H]1CC[C@@H]1[C@@H]2CC[C@@]2(C)[C@H]1CC[C@]2(C)O
activation [1]: -21.8%
Potency [7]: 0.742 µM (active)

Clc1ccc(N2CC3CCC(C2)N3)nn1
Potency [8]: inactive

COC1(CS(=O)c2ccccc2)CCN(CCc2c[nH]c3ccc(F)cc23)CC1 (stereo unspecified)
activation [1]: -25%
viability [2]: 110%
Potency [4]: inactive

C[C@]12CC[C@@H]3[C@@H](CCC4=CC(=O)CC[C@@H]43)[C@@H]1CC[C@@H]2OC(=O)CCc1ccccc1
activation [1]: 7.88%
viability [2]: 104%
Potency [3]: inactive
Potency [7]: 18.6 µM (active)
Potency [4]: inactive
Potency [6]: inactive

O=c1[nH]c2ccccc2n1C1CCN(Cc2ccc(-c3[nH]c4cc5ncnc5cc4nc3-c3ccccc3)cc2)CC1
activation [1]: 5.59%
viability [2]: 104%
Potency [3]: 9.34 µM (active)
Potency [7]: 14.8 µM (active)
Potency [6]: 20.9 µM (active)

CN1[C@H]2CC(O)C[C@H]1[C@H]1O[C@H]12 (stereo partly specified)
activation [1]: -21%
viability [2]: 118%
Potency [3]: inactive
Potency [9]: inactive
Potency [5]: inactive
Potency [6]: inactive

C#CC1(O)CCC2C3CCC4=CC(=O)CCC4(C)C3CCC21C (stereo unspecified)
activation [1]: 2.51%
viability [2]: 107%
Potency [9]: inactive
Potency [6]: inactive

COCC1(CO)C(=O)C2CCN1CC2 (stereo unspecified)
activation [1]: -22.4%
Potency [2]: 26.3 µM (active)
Potency [7]: 10.5 µM (active)
Potency [4]: 5.25 µM (active)
Potency [5]: 10.5 µM (active)
Potency [6]: 10.5 µM (active)

CN[C@@H]1Cc2cccc3[nH]c(=O)n(c23)C1
activation [1]: 31.7%
Potency [3]: inactive
Potency [7]: inactive
Potency [9]: inactive
Potency [4]: inactive
Potency [5]: inactive

CCCC[N+]1(C)[C@H]2CC(OC(=O)[C@H](CO)c3ccccc3)C[C@H]1[C@H]1O[C@H]12 (stereo partly specified)
activation [1]: -13.2%
Potency [3]: inactive
Potency [7]: inactive
Potency [4]: inactive
Potency [5]: inactive

CN(C)CCN(C)CCc1ccc(Cl)c(Cl)c1
activation [1]: 12%
Potency [4]: inactive
Potency [6]: inactive

CCN1C[C@]2(OC(=O)c3ccccc3NC(C)=O)CC[C@H](OC)[C@@]34[C@H]5CC6[C@@H](OC)C[C@](O)(C(C[C@@H]23)[C@@H]14)[C@@]5(O)[C@@H]6OC
activation [1]: 24.6%
viability [2]: 104%
Potency [3]: inactive
Potency [5]: inactive

C=C1C[C@@H]2[C@H](CC[C@]3(C)C(=O)CC[C@@H]23)[C@@]2(C)C=CC(=O)C=C12
activation [1]: -17.6%
Potency [7]: 18.6 µM (active)
Potency [4]: inactive

C[C@@H]1CC[C@H]2[C@@H](C)C(=O)O[C@@H]3O[C@@]4(C)CC[C@@H]1[C@]32OO4
activation [1]: 0%
Potency [3]: 1.18 µM (active)
Potency [9]: 14.8 µM (active)
Potency [4]: inactive
Potency [5]: 5.25 µM (active)

CC(C)(C)c1cc(C=C(C#N)C#N)cc(Br)c1O
activation [1]: 19.6%
Potency [3]: 23.5 µM (active)
Potency [7]: 18.6 µM (active)
Potency [4]: 33.2 µM (active)

C[C@@H]1C[C@@H]([C@H](O)CC2CC(=O)NC(=O)C2)C(=O)[C@@H](C)C1
Potency [1]: 4.37 µM (active) and 968 nM (active)
Potency [2]: 0.296 µM (active)
Potency [9]: 0.263 µM (active)
Potency [5]: 0.742 µM (active)
Potency [6]: 0.833 µM (active)

CSCC[C@@H](NC(=O)[C@@H](Cc1ccccc1)NC(=O)CNC(=O)CNC(=O)[C@@H](N)Cc1ccc(O)cc1)C(=O)O
activation [1]: 22.9%
viability [2]: 119%
Potency [3]: inactive
Potency [9]: inactive
Potency [5]: inactive

O=S(=O)(CC1CS1)c1ccc(Oc2ccccc2)cc1 (stereo unspecified)
activation [1]: -10.4%
Potency [3]: 16.6 µM (active)
Potency [9]: 20.9 µM (active)

COc1ccc(C(=O)c2c(C)n(CCN3CCOCC3)c3ccccc23)cc1
activation [1]: 1.02%
Potency [2]: 8.33 µM (active)
Potency [7]: 2.63 µM (active)
Potency [9]: 2.35 µM (active)
Potency [4]: 1.86 µM (active)
Potency [6]: 1.48 µM (active)

CCCCCC[C@H]1C(=O)O[C@H](C)[C@H](NC(=O)c2cccc(NC=O)c2O)C(=O)O[C@@H](C)[C@@H]1OC(=O)CC(C)C
activation [1]: -21.7%
Potency [4]: inactive

COC[C@@H](NC(C)=O)C(=O)NCc1ccccc1
activation [1]: -5.83%
viability [2]: 112%
Potency [7]: inactive
Potency [5]: inactive

CC(C)(O)C(=O)Nc1ccc([N+](=O)[O-])c(C(F)(F)F)c1
activation [1]: -14.4%
Potency [4]: inactive

COc1ccc(C(=O)c2c(C)n(CCN3CCOCC3)c3cc(I)ccc23)cc1
activation [1]: 27.2%
Potency [3]: 9.34 µM (active)
Potency [7]: 8.33 µM (active)
Potency [4]: inactive
Potency [6]: 9.34 µM (active)
